Results on 38 compounds are retold here after PubChem BioAssay (NCATS).

Values without a mark were called inactive. Where a call stands in place of a potency, no number is given. Active and inactive are the calls of the source. Calls come from the whole dose curve; as a rule, active = well fitted inhibition curve with a large enough effect; inconclusive = small, poorly fitted or top-dose-only effect; inactive = flat fitted curve, though single readings scatter.

For this assay, the target named is Luciferin 4-monooxygenase (Photinus pyralis) (UniProt P08659). The assay can be described thus: Primary firefly luciferase (FLuc) qHTS assay for identification of artifact compounds. (AID 1845220). Note: nearly all actives have a fitted effect of over 60% in size. As to conditions: purified firefly luciferase, luminescence, 5 min; series mostly up to 54.1 µM. In outline: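 Enzymatic FLuc inhibition assay: compounds pre-exposed to luciferin/ATP (10 uM each) for 15 min, then purified P. pyralis enzyme at 10 nM added. Read-out: luminescence at 5 min.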
Consider `C=C1CCC2C(OC(=O)C2(O)COC(C)=O)C2C(=C)C(O)CC12` (stereo not drawn), for which the Potency entry was “inactive”.
Same read-out and setting: the entry for `C=C1CC[C@@H]2[C@](C)(CO[C@@H]3O[C@H](CO)[C@@H](O)[C@H](O)[C@H]3O)CCC[C@@]2(C)[C@@H]1CCC1=CCOC1=O` is “inactive”; for `COc1ccc2c(c1O)OC[C@H]1c3ccc(O)cc3O[C@@H]21` it is “inactive”.
The same measure, in the same setting: the entry for `O=C(CCO[C@@H]1O[C@H](CO)[C@@H](O)[C@H](O)[C@H]1O)c1ccc(O)cc1` is “inactive”.
Consider `O=C(OCC12OC1C=CC(OC(=O)c1ccccc1)C2O)c1ccccc1` (stereo not drawn), for which the Potency result was “inactive”.
On the same count and under the same terms, next, `NC1CCC(N[C@@H]2C[C@H]2c2ccccc2)CC1` (stereo partly drawn): “inactive”.
On the same count and under the same terms, next, `COC1CC(=O)CCC(C)OC(=O)CC1O` (stereo not drawn): “inactive”.
On the same count and under the same terms, the entry for `CC(C)Nc1cc(-c2c[nH]c(C(=O)N[C@H](CO)c3cccc(Cl)c3)c2)c(Cl)cn1` is “inactive”.
Consider `COC(=O)c1cc(CN2CCN(C(=N)N)CC2)cc(C(=O)N2CCN(C(=O)c3ccc(C(=N)N)cc3)CC2)c1`, for which the Potency result was “inactive”.
Still for that read-out and setting: next, `CC(=O)OC[C@]1(O)[C@H]2[C@H](OC(=O)CC(C)C)OC=C(CO[C@@H]3O[C@H](CO)[C@@H](O)[C@H](O)[C@H]3O)[C@H]2C[C@@H]1O`: “inactive”; `COC(=O)C1=CO[C@@H](O[C@@H]2O[C@H](CO)[C@@H](O)[C@H](O)[C@H]2O)[C@@H]2[C@@](C)(O)[C@@H](O)C[C@]12O`: “inactive”; `COc1ccc(/C=C/C(=O)O[C@@H]2[C@@H](OC(C)=O)[C@@H](OC(C)=O)[C@H](O[C@H]3[C@@H]4C=CO[C@@H](O[C@@H]5O[C@H](CO)[C@@H](O)[C@H](O)[C@H]5O)[C@@H]4[C@@]4(CO)O[C@@H]34)O[C@H]2C)cc1O`: “inactive”.
On the same count and under the same terms, next, `CN1C(=O)N[C@@H](Cc2c[nH]c3c(Cl)cccc23)C1=O`: “inactive”.
As to `Cc1ccc(C(=O)Nc2ccc(Oc3cc4cnn(C)c4cc3-c3cn[nH]c3)c(F)c2)c(=O)n1-c1ccc(F)cc1`, the Potency result is “inactive”.
In the case of `CC1(C(=O)O)CCCC2(C)C1CCC13CC(CCC21)C1(CO)OC31` (stereo not drawn), the Potency entry was “inactive”.
Consider `CC(C(=O)O)C1CCC2(C)C3C(=O)C=C4C(CCC(=O)C4(C)C)C3(C)CCC12C` (stereo not drawn), for which the Potency entry is “inactive”.
The same measure, in the same setting: the entry for `CC1CCC2C(C(=O)O)=CC3C(O)C(C)(C)CC123` (stereo not drawn) is “inactive”; for `CC1CCC23COC(=O)C2=CC(O)CC3C1(C)CCC1=CC(=O)OC1O` (stereo not drawn) it is “inactive”.
Regarding `Cc1cc(C)cc(NC(=O)Cc2ccc(OC(C)(C)C(=O)O)cc2)c1`, the Potency result is “inactive”.
For the compound `CCC(=O)NS(=O)(=O)c1ccc(-c2c(-c3ccccc3)noc2C)cc1`, the Potency result was “inactive”.
Take `C[C@@H]1O[C@@H](O[C@H]2[C@H](O)[C@@H](C(=O)O)O[C@@H](O[C@H]3CC[C@@]4(C)C(CC[C@]5(C)C4CC=C4C6CC(C)(C)CC[C@]6(C(=O)O)CC[C@]45C)C3(C)C)[C@@H]2O[C@@H]2O[C@H](CO)[C@@H](O)[C@H](O)[C@H]2O)[C@H](O)[C@H](O)[C@H]1O` (stereo partly drawn): the outcome is “inactive [at 11.6 µM]”.
For the compound `CCc1c(CC(N)=O)c2cc(OCCCP(=O)(O)O)ccc2n1Cc1ccccc1`, the Potency entry is “inactive”.
For `CCC(C)/C=C(C)/C=C/C1=CC2=C(Cl)C(=O)C(C)(OC(C)=O)C(=O)C2=CN1CCCC(=O)O` (stereo not drawn), the Potency result is “inactive”.
The same measure, in the same setting: the entry for `CC1(C)CCCC2(C)C(CO)C3CCC2C31` (stereo not drawn) is “inactive”; for `O=C(/C=C/c1ccc(O)cc1)O[C@H]1[C@@H]2C=CO[C@@H](O[C@@H]3O[C@H](CO)[C@@H](O)[C@H](O)[C@H]3O)[C@@H]2[C@@]2(CO)O[C@@H]12` it is “inactive”.
On the same count and under the same terms, next, `OC[C@H]1O[C@@H](Oc2ccc3c(c2)OC[C@H]2c4cc5c(cc4O[C@@H]32)OCO5)[C@H](O)[C@@H](O)[C@@H]1O`: “inactive”.
In the case of `CC1(C)CCC2(C(=O)OC3OC(COC4OC(CO)C(O)C(O)C4O)C(O)C(O)C3O)CCC3(C)C(=CCC4C5(C)CCC(O)C(C)(C(=O)O)C5CCC43C)C2C1O` (stereo not drawn), the activity change, negative = inhibition was 2.78% [at 11.6 µM].
Turning to `c1ccc(Cc2ncc3c(n2)CCNCC3)cc1`, the Potency result was “inactive”.
The same measure, in the same setting: next, `Cc1cc(O)c(C(C)C)cc1O[C@@H]1O[C@H](CO)[C@@H](O)[C@H](O)[C@H]1O`: “inactive”; `O=c1ccn([C@@H]2O[C@H](CO)[C@@H](O)[C@H]2O)c(=O)[nH]1`: “inactive”.
Same read-out and setting: next, `CC1(C)O[C@]23C[C@H]1C[C@H](OC(=O)c1ccoc1)[C@]2(C)[C@@H](OC(=O)c1ccoc1)CCC3(C)O` (stereo partly drawn): “inactive”; `OC[C@H]1O[C@@H](OCCc2ccc(O)cc2)[C@H](O)[C@@H](O)[C@@H]1O`: “inactive”; `CC(NC(=O)CC(=O)O)c1nc2ccccc2c(=O)[nH]1` (stereo not drawn): “inactive”.
Take `COC(=O)C1=C[C@@H](O)[C@@H](O)[C@H](O[C@@H]2O[C@H](COC(=O)/C=C/c3ccccc3)[C@@H](O)[C@H](O)[C@H]2O)C1`: the Potency result was “inactive”.
Same read-out and setting: next, `NC(=O)c1ccc(OCC2NC(=O)C3CCCN3C2=O)cc1` (stereo not drawn): “inactive”; `CC1(O)CCC2C(C(=O)O)=COC(OC3OC(CO)C(O)C(O)C3OC(=O)/C=C/c3ccc(O)cc3)C21` (stereo not drawn): “inactive”.
The same measure, in the same setting: the entry for `CC1(C)CC[C@]2(C(=O)O[C@@H]3O[C@H](CO)[C@@H](O)[C@H](O)[C@H]3O)CC[C@]3(C)C(=CCC4[C@@]5(C)C[C@@H](O)[C@H](O)[C@@](C)(CO)C5CC[C@]43C)C2C1` (stereo partly drawn) is “inactive”; for `OCC1=CC[C@@H]2C=CO[C@@H](O[C@@H]3O[C@H](CO)[C@@H](O)[C@H](O)[C@H]3O)[C@H]12` it is “inactive”.
